Compounds with a hit are over-represented: about 6.6% of the library has one in this group of screens.
SW480 rerep – DNA re-replication induction in SW480 cells. 340,000 compounds, 1.8% hits. Potency, µM (top dose mostly 46.1 µM), for inactives: at the top dose re-replication activation, most hits filed as activators. SW480 DNA re-replication, Hoechst DNA content imaging, 48 h; further: % of control where 0% means no effect; nearly all actives have a fitted effect of over 55% in size
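DNA re-replication was detected as more nuclei of elevated Hoechst intensity after 48 hr exposure to compound (23 nL pinned per well of 250 cells).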
KB-3-1 tox – kills parental KB-3-1 adenocarcinoma cells | KB-3-1 viability, CellTiter-Glo ATP luminescence, 72 h | Potency, µM (highest dose often 46.1 µM), most hits filed as cytotoxic | 400,000 compounds, 1.4% hits; further: on the % scale 0 is the no-effect control and ±100 the full control effect; nearly all actives have a fitted effect of over 60% in size
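Cytotoxicity in the drug-sensitive parental line KB-3-1 was scored as loss of CellTiter-Glo luminescence following 72 h incubation with compound. Values come from curve fitting of normalized concentration-response data.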
MCF10A rerep – induces DNA re-replication in MCF 10a normal breast cells. MCF 10A DNA re-replication, Hoechst nuclear intensity, 48 h. Potency, µM (highest dose often 46.1 µM), for the others: top-dose activity, positive = re-replication, actives largely listed as activators. 350,000 compounds, 2.9% hits; further: % of control where 0% means no effect; nearly all actives have a fitted effect of over 50% in size
KB-V1 cytotox – KB-V1 MDR subline cytotoxicity | Potency, µM (top dose mostly 46.1 µM), most hits filed as cytotoxic | 400,000 compounds, 3.4% hits | KB-V1 MDR cells viability, CellTiter-Glo, 72 h; further: on the % scale 0 is the no-effect control and ±100 the full control effect; nearly all actives have a fitted effect of over 60% in size
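Following 72 h at 37 degrees C with compound, KB-V1 cell viability was read by CellTiter-Glo luminescence, medium being phenol-red-free DMEM plus 10% FBS; concentration-response parameters came from normalized, curve-fitted qHTS data.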
RGS4 inh – human RGS4 inhibition; Transcreener GDP fluorescence polarization, RGS4-accelerated GTP hydrolysis; Potency, µM (top dose mostly 114 µM), inactives show at the top dose activity change, negative = inhibition, hits mostly inhibitors; 390,000 compounds, 0.039% hits; further: on the % scale 0 is the no-effect control and ±100 the full control effect; nearly all actives have a fitted effect of over 75% in size
Target sequence (P49798 whole entry, looked up): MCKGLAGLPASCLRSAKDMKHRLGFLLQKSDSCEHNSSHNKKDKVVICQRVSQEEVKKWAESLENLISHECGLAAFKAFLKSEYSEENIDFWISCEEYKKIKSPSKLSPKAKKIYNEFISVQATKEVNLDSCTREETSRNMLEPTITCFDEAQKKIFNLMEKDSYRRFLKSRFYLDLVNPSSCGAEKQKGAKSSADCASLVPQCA
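MLSMR compounds (23 nl, pin-transferred) preincubated 10 min at room temperature with a 500nM (2x) first reagent, then RGS4 at 900nM (2x) plus Transcreener GDP mix added; fluorescence polarization (620/688 nm) read before and after 90 min at 30 °C.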
PTAP TSG101 blk – blocks PTAP/TSG101 interaction to inhibit HIV-1 budding | Q99816 | Fluorescence polarization, FITC-PTAP peptide / Tsg101 binding | Potency, µM (highest dose often 115 µM), for the others: top-dose activity change, negative = inhibition, hits mostly inhibitors | 340,000 tested, under 10 active; active means well fitted inhibition curve with a large enough effect in the main read-out, with a control signal flat, not every such curve was filed as active; inconclusive means small, poorly fitted or top-dose-only effect, or effect the other way, or a change in a side signal; inactive means no such curve, though single readings can be large or run the other way; further: % of control where 0% means no effect
Target sequence (Q99816 whole entry, looked up): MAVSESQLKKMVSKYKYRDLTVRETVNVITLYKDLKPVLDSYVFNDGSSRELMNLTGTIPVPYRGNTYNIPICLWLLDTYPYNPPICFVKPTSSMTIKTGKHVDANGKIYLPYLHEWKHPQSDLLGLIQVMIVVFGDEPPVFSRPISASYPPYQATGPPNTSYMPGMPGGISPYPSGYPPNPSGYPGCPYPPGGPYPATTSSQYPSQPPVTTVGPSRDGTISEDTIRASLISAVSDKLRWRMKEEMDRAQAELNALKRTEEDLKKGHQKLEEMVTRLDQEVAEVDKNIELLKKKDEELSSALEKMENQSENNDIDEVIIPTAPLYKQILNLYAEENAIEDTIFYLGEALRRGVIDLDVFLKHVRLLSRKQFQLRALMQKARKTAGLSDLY
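FP read-out: FITC-PTAP peptide, 50 nM final, binding Tsg101 binding domain, 10 uM final; 20 min, r.t.; 10 mM HEPES pH 7.5, 0.15 M NaCl, 0.01% Tween 20, 3 mM EDTA, 0.1 mM TCEP.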
* hit, by the source's call; i = inactive; ? = inconclusive; . = no result shown; ! = not active in a repeat; [ ] = another dose, or the depositor's remark. Unless noted, the call rests on the fitted dose curve; in most records, active means well fitted curve in the direction sought with a large enough effect; inconclusive means small, poorly fitted or top-dose-only effect, or another doubt; inactive means no such curve, though single readings can be large; an effect the other way counts as inactive or inconclusive. Potency means the concentration at half of the fitted maximal effect.

SMILES	SW480 rerep	KB-3-1 tox	MCF10A rerep	KB-V1 cytotox	RGS4 inh	PTAP TSG101 blk
O=C(O)CSc1ncccc1C(=O)O	6.4%	i	9.2µM*	i	4.4%	-7.2%
Cc1cc(-c2ccc(S(=O)(=O)N(C)c3ccc(C)c(C)c3)s2)on1	?	13µM*	10.3µM*	7.31µM*	-28.6%	1.7%
Cc1ccc2sc(N(CCCN(C)C)C(=O)c3ccc(S(=O)(=O)N(C)C4CCCCC4)cc3)nc2c1C	?	23.1µM*	23.1µM*	18.4µM*	-14.0%	0.2%
CCc1ccc(C(=O)NN(C(=O)c2ccc(CC)cc2)C(C)(C)C)cc1	?	?	-46.0%	7.31µM*	-12.6%	-3.2%
O=C(CN1C(=O)COc2ccc(S(=O)(=O)N3CCCCCC3)cc21)Nc1cccc(Cl)c1	.	.	.	.	0.1%	.
CS(=O)(=O)N1CCc2cc(S(=O)(=O)N3CCN(Cc4ccc5c(c4)OCO5)CC3)ccc21	5.2%	i	17.2%	20.6µM*	3.4%	-0.2%
Cc1cccc(S(=O)(=O)N2CCn3cccc3C2C)c1 (configuration not stated)	2.3%	i	7.7%	i	-42.1%	-5.4%
COc1ccc(C(=O)c2sc(Nc3ccccc3)nc2N)cc1	?	i	?	13µM*!	-36.0%	-0.6%
Cc1ccc(C)c(C(=O)OCC(=O)Nc2cccc(S(=O)(=O)N3CCCCC3)c2)c1	?	14.6µM*	8.0%	?	-2.2%	-2.2%
COc1ccc(Cl)cc1NC(=O)NCC1CCN(Cc2cc(C)ccc2C)CC1	19.0%	?	19.9%	23.1µM*	-10.8%	-1.6%
Nc1ccc(/C=C/c2nc3ccccc3s2)cc1	.	i	.	?	.	.
COc1ccc(/C=C/C(=O)c2ccc(NC(=O)c3cccs3)cc2)cc1OC	?	i	9.2µM*	20.6µM*	-35.9%	-3.8%
Cc1ccc(S(=O)(=O)N[C@@H](Cc2ccccc2)C(=O)CCl)cc1	?	?	2.31µM*	?	7.52µM*	-5.5%
CCc1ccccc1NC(=O)Cn1ccn(-c2cc(C)cc(C)c2)c(=O)c1=O	.	.	.	.	0.3%	.
Cc1cc2ncc(-c3cccc(Cl)c3)cn2n1	-6.3%	i	9.4%	i	-5.6%	0.1%
COc1ccc(-n2c(-c3ccc(Br)cc3)n[nH]c2=S)cc1	-16.9%	i	-3.6%	i	-45.8%	-14.6%
N#Cc1c(N2CCN(C(=O)c3ccco3)CC2)nc(-c2ccccc2)c2c1CCCC2	7.8%	i	6.7%	20.6µM*	?	-6.6%
Ic1ccc(Nc2nc(NCCN3CCOCC3)nc(N3CCCC3)n2)cc1	.	i	.	?	.	.
Cc1nn(-c2ccccc2)c(C)c1C(=O)OCC(=O)Nc1ccccc1	-1.4%	i	-0.8%	10.3µM*	-14.1%	-11.0%
CCn1c(=O)cc(SCC(=O)NCc2ccc(F)cc2Cl)c2ccccc21	.	i	.	i	-29.2%	.
CC(Sc1nc2ccccc2c(=O)n1CC1CCCO1)C(=O)NC(C)c1ccccc1 (configuration not stated)	-4.1%	i	0.1%	i	0.9%	0.0%
O=C(NCc1ccc(F)cc1)c1cccc(S(=O)(=O)N2CCCC2)c1	-0.8%	i	19.5%	23.1µM*	25.8%	-0.9%
COc1ccc(-c2cc(C(=O)Oc3ccc([N+](=O)[O-])cc3)c3ccccc3n2)cc1	?	i	18.4µM*	i	10.0%	1.4%
O=C(NCc1ccccc1Cl)c1ccc(Cn2cc(C(F)(F)F)ccc2=O)cc1	-1.7%	i	8.7%	6.51µM*	21.9%	-9.8%
COc1ccc(CCNc2ncnc3c2nnn3C)cc1OC	.	.	.	.	-27.7%	.
SMILES	SW480 rerep	KB-3-1 tox	MCF10A rerep	KB-V1 cytotox	RGS4 inh	PTAP TSG101 blk
CCN(CC)C(=O)COc1c(-c2ccco2)oc2ccccc2c1=O	-7.4%	i	?	i	-13.2%	1.3%
COc1cc(S(=O)(=O)O)c(C)cc1N=Nc1c(O)ccc2cc(S(=O)(=O)O)ccc12	.	i	.	i	.	.
O=C(Nc1nc2ccccc2s1)c1c(F)cccc1Cl	-52.8%	?	16.2%	i	-5.6%	2.5%
O=C(CSc1ccc(Cl)cc1)N1CCN(c2ccc([N+](=O)[O-])cc2Cl)CC1	-4.5%	?	?	16.4µM*	-50.5%	-3.2%
CC(C)(C#N)NC(=O)C1CCCN1S(=O)(=O)c1ccc2ccccc2c1 (configuration not stated)	23.1µM*	?	?	?	-18.2%	-1.9%
Cn1c(CCNC(=O)c2ccco2)nc2cc(NC(=O)c3ccco3)ccc21	0.9%	i	7.5%	i	-17.7%	-0.9%
COc1ccc(-c2noc(N3CCC(C(=O)N(C)c4cc(Cl)ccc4OC)CC3)n2)cc1	.	i	.	i	18.7%	.
CNC(=O)C1CCC(Cn2c(=O)c3sccc3n(Cc3ccccc3)c2=O)CC1 (configuration not stated)	.	i	.	i	-7.1%	.
Cc1nn(C)c(Oc2cccc(Cl)c2)c1C#N	0.9%	i	-2.4%	i	?	-1.5%
COc1ccccc1-c1nc(SCC(=O)Nc2ccc(C)c(C)c2)n[nH]1	.	i	.	i	-47.9%	.
CCc1ccc(C(=O)c2cn(Cc3ccccc3)c3cc(OC)c(OC)cc3c2=O)cc1	.	i	.	i	8.1%	.
Cc1ccc(S(=O)(=O)/C(=C/Cl)NC(=O)c2ccccc2)cc1	13µM*	13µM*	4.11µM*	i	24.4%	-0.4%
CCOC(=O)Cn1nc(-c2ccc(Cl)cc2)cc1N	-17.5%	i	0.1%	i	-14.1%	-1.5%
COc1cc(OC)cc(C(=O)OC/C(O)=C(\C#N)c2nc3ccccc3[nH]2)c1	?	i	20.6µM*	i	-15.9%	-5.4%
Cn1c(=O)c2nc(NCc3ccccc3)cnc2n(C)c1=O	0.8%	i	0.4%	18.4µM*	-6.7%	-9.3%
